According to ChEMBL document CHEMBL3988442, “University of Dundee, Small-Polar-MMV Screening Library” (2021):
The whole screen tested about 48,000 compounds, of which about 13,000 (27%) showed an effect of 50% or more. The list shows a part of the results.

These compounds were tested on Wolbachia pipientis (assay: Anti-Wolbachia Cell-Based Screen). Settings: 5 µM.
Format: functional
Set-up: scale not given: in the data most compounds retested in dose-response had high values

| Compound | Percent Effect [%] |
| --- | --- |
| CCC1CN(Cc2nc(C(C)C)no2)CCC(=O)N1Cc1ccccc1 (stereo not given) | 11.67 |
| CC(C)Nc1ncccc1C(=O)NCc1cnc(N(C)C)n1C | 23.22 |
| CN1CCN(C(=O)N2CCCC2)Cc2cccnc21 | -1.039 |
| COCCOc1cc(C(=O)N2CC(C)c3ccccc32)ccn1 (stereo not given) | -1.249 |
| CCn1cnnc1CNC(=O)N(C)Cc1ccc2c(c1)OCO2 | 127.8 |
| c1cc(C2CCCN2CC2CC2)n[nH]1 (stereo not given) | 189.2 |
| Cc1cc(C)nc(Nc2cc(C3CCCN(C)C3)nc(C)n2)n1.O=CO (stereo not given) | -14.01 |
| Cc1csc(N2CCN(Cc3ccccn3)CC2)n1 | 105.9 |
| Cc1cc(-c2nccs2)nc(C2CCN(Cc3cccs3)CC2)n1 | 113.5 |
| Cc1n[nH]cc1CNC(=O)CCCc1cccs1 | -6.834 |
| CCn1nc(C)c2ncnc(NCC(=O)N3CCOCC3)c21 | 4.727 |
| CC(=O)N1CCC2(CC1)CN(CC1CC1)c1ccc(F)cc12 | 110.5 |
| Cc1ccc(NC(=O)CNc2ccn(CC(N)=O)n2)c(Cl)c1 | 2.31 |
| CCc1nc(CN2CCCC(N(C)CCc3cccs3)C2)no1 (stereo not given) | 105.7 |
| CN(C)S(=O)(=O)c1csc(C(=O)N2CCSCC2)c1 | -1.993 |
| O=C1CCC(c2nc(C3CCN(C(=O)Cc4cccs4)CC3)no2)N1 (stereo not given) | 131.4 |
| COc1ccc([C@@H]2CN(C(=O)CCC(F)(F)F)C[C@H]2NC(C)=O)cc1 | 11.36 |
| COc1c(CNCCC(=O)NC2CCCC2)c(C(C)C)nn1C | 98.08 |
| CCNC(=O)C(C)(C)NC(=O)NCc1cccc(Br)c1 | 5.794 |
| Cn1ccnc1CCNC(=O)NCCC1CCCCO1 (stereo not given) | -7.857 |
| Cc1cnn(CC2CN(Cc3nc4ccccc4n3C)CCO2)c1 (stereo not given) | 109.8 |
| CCc1nn(C)c(Cl)c1CN1CCCC2(CC1)CN(C)C(=O)O2 (stereo not given) | 89.96 |

| Compound | Percent Effect [%] |
| --- | --- |
| CNC1CCCN(Cc2noc(C3CC3)n2)C1.Cl (stereo not given) | -6.036 |
| Cc1cc(C(=O)N(C)Cc2ccn[nH]2)c(NC(=O)C(C)(C)C)s1 | -4.418 |
| CC1CCN(C(=O)[C@H]2C[C@@H]3CCN(CC4CCOCC4)C[C@H]3O2)CC1.O=C(O)C(F)(F)F | -1.273 |
| CCc1noc(CCC(=O)N2CCC(c3ccn[nH]3)C2)n1 (stereo not given) | 80.59 |
| CN(C)c1ncc(CNC(=O)Nc2ccccc2F)n1C | -5.654 |
| O=C(NC1CC1)[C@@H]1CN(Cc2ccc3c(c2)OCO3)C[C@H]2OCC[C@H]21.O=C(O)C(F)(F)F | -3.513 |
| O=C(O)C(F)(F)F.O=C(c1ccc2[nH]ccc2c1)N1CC[C@@H]2CN(CC3CC3)CCO[C@@H]2C1 | -56.17 |
| O=C(C1CC=CC1)N1C[C@H]2CN(Cc3ccncc3)C(=O)[C@H]2C1.O=C(O)C(F)(F)F | 103 |
| CCN(C(=O)CNc1cc(C)c(F)cc1C(N)=O)C1CC1 | -0.2217 |
| Cn1cccc1C(=O)N1C[C@@H]2CCCO[C@@H]2[C@H](N2CCOCC2)C1 | 10.78 |
| CC(O)C(=O)N1CCC(c2nccn2Cc2cscn2)CC1 (stereo not given) | -11.64 |
| CCn1ncc2c1C(COC)N(C(=O)c1ccsc1)CC2.O=C(O)C(F)(F)F (stereo not given) | 90.11 |
| O=C(c1ccsc1)N1CCN(CC(O)c2cccc(F)c2)CC1 (stereo not given) | 8.058 |
| CN1CCN(Cc2ccncc2)C(=O)C12CCN(c1nccs1)CC2.O=C(O)C(F)(F)F.O=C(O)C(F)(F)F | -19.3 |
| Cc1csc(C2(NCc3nc(-c4ccco4)oc3C)CCCC2)n1 | 21.68 |
| Cc1cc(NC(=O)CN2CCn3c(nnc3C(C)C)C2)on1 | -16.14 |
| COc1ccccc1OCc1nc2cc3c(cc2c(=O)o1)OCCCO3 | -14.32 |
| Cc1ncsc1CN1CCN(C)C2(CCC(=O)N(CCO)CC2)C1 (stereo not given) | -3.684 |
| CC(C)N1CC[C@@H]2[C@H](COCC3CC3)CN(C)C(=O)[C@@H]2CC1.O=C(O)C(F)(F)F | -0.4638 |
| CNS(=O)(=O)c1cccc(CNc2ccc(C(F)(F)F)nn2)c1 | 12.46 |
| COc1cccc(SCC(=O)N2CCC(N3CCCC(O)C3)CC2)c1 (stereo not given) | 2.194 |
| CN(C)C(=O)COCc1ncn2c1CN(c1ncc(F)cn1)CCC2 | 5.015 |

| Compound | Percent Effect [%] |
| --- | --- |
| Cc1nc(CN2CCCN(C(=O)c3ccccn3)CC2)oc1C | 3.458 |
| CC(C1CC1)N(C)C(=O)c1ccc(-n2ncc(C#N)c2N)cc1 (stereo not given) | 117.6 |
| COc1ccc(C2CCCN2Cc2ccc(S(=O)(=O)N(C)C)o2)cc1 (stereo not given) | 151.6 |
| Cc1nccn1CCCC(=O)N1CCC(Nc2cccnn2)CC1 | 11.87 |
| O=C1CC(NS(=O)(=O)c2ccccc2)CN1Cc1ccccc1 (stereo not given) | 4.424 |
| CC(C)c1cc(C(=O)N2CCN(c3ccncc3)CC2)n(C)n1 | 12.18 |
| O=C(N1CCC(Oc2ccncc2)C1)C1(c2cccc(F)c2)CC1 (stereo not given) | -3.42 |
| Cc1cccc(N2CCCC3(C2)CN(S(=O)(=O)C2CC2)CCO3)c1.O=C(O)C(F)(F)F (stereo not given) | -4.65 |
| CC(C)c1cnc(CNc2c(F)cccc2-n2cccn2)o1 | 11.31 |
| Cc1noc([C@H]2COC[C@H]3CN(C(=O)Cc4ccc(F)cc4)C[C@H]32)n1 | -6.311 |
| COc1ccccc1COCC(O)CN(C)c1ccc(C)cc1C (stereo not given) | -38.72 |
| Cl.c1cc(CNCc2cccc3c2OCCCO3)cc(Cn2cncn2)c1 | 92.05 |
| Cc1cnc2n1CCN(C)C21CCN(CC2CC2)CC1.O=C(O)C(F)(F)F.O=C(O)C(F)(F)F.O=C(O)C(F)(F)F | 2.342 |
| CN(c1ccc(C(C)(C)C)cc1)S(=O)(=O)c1cc(C(=O)O)cs1 | -4.452 |
| O=S(=O)(N1CCCC1)N1CCc2sccc2C1 | -2.678 |
| CCOCc1nc2c(c(N(C)Cc3snnc3C)n1)CCNCC2 | 2.794 |
| CCc1nccn1CC(=O)N1C[C@H]2CC[C@@H]1CN(c1ncccn1)C2 | 11.21 |
| CNS(=O)(=O)c1ccc(CN2CCN3CCNC(=O)C3C2)cc1 (stereo not given) | -0.7065 |
| CC(OCC1CC1)C(=O)NCc1cccc(CN2CCN(C)CC2)c1 (stereo not given) | 14.4 |
| CC(=O)N1CCCC(Cc2cnc(-c3c(C)nn(C)c3C)cn2)C1 (stereo not given) | 146.7 |
| O=C(CNc1ccccc1S(=O)(=O)C(F)F)NCc1ccco1 | 0.5887 |
